# PubChem BioAssay AID1671190 (National Center for Advancing Translational Sciences (NCATS), 2021)
# Screen size: about 580,000 compounds; about 6,100 (1.1%) were called active. Not shown: some 15% with an inconclusive outcome. The sample as a whole holds a higher share of actives than the screen did. Values without a mark were called inactive. The call rests on the fitted dose curve; in most records, active means well fitted inhibition curve with a large enough effect; inconclusive means small, poorly fitted or top-dose-only effect, or another doubt; inactive means no such curve, though single readings can be large or run the other way.
# Target: Polyunsaturated fatty acid lipoxygenase ALOX12 (Homo sapiens) (UniProt P18054)
# Sequence (P18054 whole entry, looked up): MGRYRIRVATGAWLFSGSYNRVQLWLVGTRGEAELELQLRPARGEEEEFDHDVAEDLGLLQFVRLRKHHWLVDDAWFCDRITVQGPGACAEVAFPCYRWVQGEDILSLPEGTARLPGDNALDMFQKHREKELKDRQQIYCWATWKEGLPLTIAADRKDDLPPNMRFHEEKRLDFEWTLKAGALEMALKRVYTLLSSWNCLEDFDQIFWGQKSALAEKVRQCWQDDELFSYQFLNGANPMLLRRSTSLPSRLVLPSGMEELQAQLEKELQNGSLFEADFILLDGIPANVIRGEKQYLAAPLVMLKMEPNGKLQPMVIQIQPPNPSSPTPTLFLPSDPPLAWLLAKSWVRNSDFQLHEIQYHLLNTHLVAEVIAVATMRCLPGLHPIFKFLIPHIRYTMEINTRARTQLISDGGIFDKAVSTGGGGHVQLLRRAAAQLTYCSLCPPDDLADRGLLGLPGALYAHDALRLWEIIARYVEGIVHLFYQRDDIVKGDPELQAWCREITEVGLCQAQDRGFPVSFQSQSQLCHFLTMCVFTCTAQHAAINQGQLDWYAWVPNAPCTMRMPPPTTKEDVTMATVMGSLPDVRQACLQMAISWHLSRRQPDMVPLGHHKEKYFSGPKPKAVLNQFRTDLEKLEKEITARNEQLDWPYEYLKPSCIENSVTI
# Experiment: Primary qHTS assay for inhibitors of human arachidonate 12S-lipoxygenase (ALOX12): Round 2
# Conditions: purified 12hLO, xylenol orange hydroperoxide absorbance; series mostly up to 108 µM; activity change, negative = inhibition: at the top concentration
# How it was run: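 Hydroperoxide product was detected by ferrous iron/xylenol orange as the 573 to 405 nm absorbance ratio. Arachidonic acid at 40 uM (final) was turned over for 30 min at room temperature by 150 nM human 12hLO, pH 7.0 Hepes buffer, after 15 min compound preincubation.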
# On the % scale 0 is the no-effect control and ±100 the full control effect; potency means the concentration at half of the fitted maximal effect.
SMILES,"activity change, negative = inhibition",Potency
CCN(C(=O)CCc1c[nH]c2ccccc12)c1ccc(F)cc1,-27.9%,–
Cc1ccc(C(N)=O)c(OCc2coc(-c3ccccc3)n2)c1,-0.951%,–
Cc1cc(S(=O)(=O)N2CCCN(C)c3ccccc32)ccc1F,-0.0222%,–
Cc1oc2cc([N+](=O)[O-])c(O)c([N+](=O)[O-])c2c1C(=O)c1ccc(Br)cc1,–,28.2 µM (active)
O=C(OCC(=O)N1CCOCC1)c1ccc2ccccc2c1,198%,–
O=C(/C=C/c1cccc(F)c1)c1cc2ccccc2oc1=O,-24.6%,–
CC1(OC(=O)C2CCCC2)C(=O)C=C2C=C(c3ccc(C#N)cc3)OC=C2C1=O (configuration not stated),–,10 µM (active)
CSc1ccccc1C(=O)NC(C)c1ccccc1 (configuration not stated),-1.43%,–
CN(c1ccccc1)S(=O)(=O)c1ccc(NC(=O)COc2ccccc2)cc1,36.6%,–
Cc1ccc(NC(=O)CCC2CCCC2)c(C)c1,-24.1%,–
Cc1oc(C)c2c(=O)cc(-c3ccc4c(c3)OCO4)cc(OC(=O)c3ccc(Cl)cc3)c12,6.01%,–
COc1ccc2nc(N3CCCC(O)C3)c(C#N)cc2c1 (configuration not stated),–,50.1 µM (active)
C=CCOc1ccc(NC(=O)c2ccncc2)cc1,-6.7%,–
O=C(COc1ncnc2c(Cl)cc(Cl)cc12)Nc1cc(F)ccc1F,-2.36%,–
O=C(N[C@H](Cc1ccccc1)C(=O)N1CCCN(Cc2cccs2)CC1)[C@H]1O[C@@H](n2ccc(=O)[nH]c2=O)[C@H](O)[C@@H]1O,8.24%,–
CC(C)CNc1nc(-c2ccc3c(c2)CCCN3S(C)(=O)=O)cs1,–,14.1 µM (active)
C/C(=N\NC(=S)NCc1ccccc1)C1CCCCC1,–,39.8 µM (active)
Cc1ccc(-c2c3c(=O)n(C)c(=O)n(C)c3c3n2C(C)(C)COC3c2ccc(C)cc2O)cc1 (configuration not stated),–,6.31 µM (active)
O=C(Cn1nc(C(=O)O)c2ccccc2c1=O)Nc1cc(F)ccc1F,-13.9%,–
O=C(c1ccc2c(c1)N(C(=O)c1ccccc1)CC2)N1CCN(c2ccc(Cl)cc2)CC1,38.8%,–
Cc1cnc(-c2ccccc2)n1CCNC(=O)CCC1CCCC1,7.92%,–
O=C(c1cc2ccccc2oc1=O)N(Cc1ccccc1)c1cccc([N+](=O)[O-])c1,-8.8%,–
Cc1ccc2cc(C(=O)NCc3cccnc3-n3cccn3)c(C)nc2c1,7.82%,–
COc1ccc(-c2ccc3nnc(CNC(=O)C(C)Oc4ccc(Cl)cc4)n3n2)cc1 (configuration not stated),-1.11%,–
Cc1cccc(C(=O)Nc2cccc(-c3nn4c(C)nnc4s3)c2)c1,13.3%,–
CN(CC(=O)NC(C)(C)C)Cc1cccc2cccnc12,20.8%,–

SMILES,"activity change, negative = inhibition",Potency
C=CCNc1nc(Nc2ccc(Cl)cc2)nc(OC)n1,–,39.8 µM (active)
Cc1nc2ccccc2c(C)c1CC(=O)N1CCC(C)CC1,-26%,–
O=C1COc2ccc(C(=O)COC(=O)c3nn(Cc4ccccc4)c(=O)c4ccccc34)cc2N1,-18.9%,–
Nc1nonc1C(=O)N1CCN(C(=O)Nc2ccccc2)CC1,11.1%,–
O=C(CCc1c[nH]c2ccccc12)Nc1ccc(F)cc1,-4.74%,–
CCCCCCCC[n+]1cccc(C(=O)N2c3c(nc(N)[nH]c3=O)NC(C)C2C)c1 (configuration not stated),–,44.7 µM (active)
N#Cc1ccc(OCC(=O)Nc2nc(-c3ccccn3)cs2)cc1,–,17.8 µM (active)
Cc1oc2cc(OCC(=O)N3CCCCCC3)ccc2c(=O)c1-c1ccc(Cl)cc1,1.29%,–
N#Cc1ccccc1Sc1ccccc1C(=O)NC1CCCCC1,-23.6%,–
Cc1cccc(CN2CCN(C3CN(Cc4cn(Cc5ccccc5F)nn4)S(=O)(=O)C3)CC2)c1 (configuration not stated),7.61%,–
Fc1ccccc1-c1n[nH]c2c1CN(Cc1cccc3c1OCO3)CC2,-12.2%,–
COc1ccc(-c2cc(N3CCN(C(=O)Cc4cccc(OC)c4)CC3)n[nH]2)cc1,-3.74%,–
COc1ccc(OC)c(/C=C/C(=O)Oc2ccccc2Cl)c1,29.8%,–
Cc1ccc(CSc2nsc(C)c2C#N)cc1,0%,–
Cc1nc(-c2ccc(OC(F)(F)F)cc2)sc1C(=O)N1CCCC1,-4.28%,–
CCNC(=O)CN1CCCN(C(=O)CCCc2c[nH]c3ccccc23)CC1,9.16%,–
CCOc1ccc(C(=O)N(CCN(C)C)CC(=O)OC(C)(C)C)cc1,-10.9%,–
COC(=O)CC(NC(=O)c1ccc2c(c1)OCCO2)c1ccc(F)cc1 (configuration not stated),-18.7%,–
COc1ccc(C2C(=O)N(C3CCCCCC3)CC(=O)N2CCc2ccc(Cl)cc2)cc1OC (configuration not stated),-25.5%,–
COc1cc(Nc2nc3ccccc3nc2NS(=O)(=O)c2ccc(C)cc2)cc(OC)c1,-0.377%,–
CCc1ccc(-c2ccccc2)nc1-c1ccccc1,6.65%,–
C/C(=N\NC(N)=S)c1cccnc1,-6.29%,–
COc1ccccc1N1CCN(C(=O)C2CCN(S(=O)(=O)c3c(C)noc3/C=C/c3ccc(C)cc3)CC2)CC1,-5.47%,–
CCCOc1c(OC)cccc1C1CC(=O)Nc2c1c(C)nn2-c1ccc(OC)nn1 (configuration not stated),-23.2%,–
COc1cccc(-c2cc(NC(C)=O)c3ncc(-c4cccc(C(C)=O)c4)n3c2)c1,-5.38%,–
CCC(C)C(NC(=O)NCc1ccc(C)cc1)C(=O)O (configuration not stated),-26.5%,–

SMILES,"activity change, negative = inhibition",Potency
Cc1ccc(S(=O)(=O)NCC(C)NS(C)(=O)=O)cc1 (configuration not stated),-14.4%,–
Cc1cccc(C)c1NC(=O)C(c1ccc(C(F)(F)F)cc1)n1c(=O)c(-c2ccco2)nc2ccccc21 (configuration not stated),–,14.1 µM (active)
COc1cc(C=CC(=O)O)ccc1O,-8.61% [at 57.4 µM],–
COCc1nc(CCNC(=O)CCc2ccccc2)no1,-2.64%,–
Cc1cccnc1NC(=O)c1ccc2nc(C)c(C)nc2c1,14.6%,–
O=C(NCCC(=O)N1CCn2nc(C(=O)O)cc2C1)c1ccc(F)cc1,4.72%,–
O=C(NNC1CC(=O)N(c2cccc(Cl)c2)C1=O)c1cccnc1 (configuration not stated),6.21%,–
Cn1nnnc1SCCNCc1ccc(Cl)c(Cl)c1,-8.03%,–
O=C1c2ccccc2C(=O)N1CCCCCCN1C(=O)c2ccccc2C1=O,–,35.5 µM (active)
Cc1nc(-c2ccccc2Cl)sc1C(=O)NC1C=CS(=O)(=O)C1 (configuration not stated),-16.6%,–
C[C@H](NC(=O)Cc1n[nH]c(=O)c2ccccc12)C(=O)N1CCN(c2ccccc2)CC1,-1.08%,–
O=C(CSc1nc2ccc(NC(=O)c3ccc(F)cc3)cc2s1)NC1CCCCC1,–,3.98 µM (active)
COc1cccc(CN2CCC(C(=O)NC(c3ccc4c(c3)OCO4)c3ccccn3)CC2)c1 (configuration not stated),-2.37%,–
CCC1(C)COC(c2ccc(OC)c(OC)c2)OC1 (configuration not stated),-2.84%,–
CCC(CC)C(=O)Nc1cccc(C(=O)N2CCCC2)c1,5.32%,–
O=C(c1ccc(C(F)(F)F)cc1)N1CCC([C@@H]2CNC[C@H]2CO)CC1,–,44.7 µM (active)
CC(C)CNC(=S)NC(=O)c1ccc(Cl)cc1,–,8.91 µM (active)
COc1ccc(C)cc1S(=O)(=O)N1CCN(S(=O)(=O)c2cc(C(=O)O)ccc2C)CC1,–,15.8 µM (active)
CN1CCN(C(=O)CCCC(=O)O)CC1,15.9%,–
O=C(NC1CCCc2c1[nH]c1ccc(F)cc21)c1n[nH]c2c1CCCC2 (configuration not stated),13.5%,–
CCc1ccc(-n2ccc3nc(N4CCc5ccccc5C4)ncc3c2=O)cc1,–,39.8 µM (active)
CCN(CC)c1ccc(NC(=O)CSc2ncnc3ccccc23)cc1,-15.3%,–
C=CCNC(=O)COc1coc(CN2CCN(Cc3ccccc3)CC2)cc1=O,30.2%,–
Cc1c(Cl)cccc1NC(=S)NCCSc1ccc(Cl)cc1,-85.7%,–
CSc1ccccc1NC(=O)C(C)Nc1ccc2c(c1)CCN2C(C)=O (configuration not stated),-8.13%,–
CCn1c(SCC(=O)Nc2ccccc2C(=O)NC2CC2)nnc1-c1ccoc1C,-8.6%,–

SMILES,"activity change, negative = inhibition",Potency
O=C1CCN(C(=O)C2CCN(C(=O)C3COc4ccccc4O3)CC2)CCCCCCN1 (configuration not stated),54.9%,–
COc1cc(Cl)c(C)cc1NC(=O)Cn1nc(-c2cccs2)oc1=O,65.1%,–
CCC(=O)Nc1ccccc1-c1nc2ccccc2n(CC(=O)Nc2ccc(NC(C)=O)cc2)c1=O,-26.1%,–
CCN(C1CCCCC1)S(=O)(=O)c1ccc(C(=O)Nc2ccc(Cl)c3ncsc23)cc1,-5.15%,–
COC(=O)c1nc(-c2ccc(F)cc2)no1,-31.2%,–
COC(=O)c1ccc(OCc2cccc(C#N)c2)c(OC)c1,-23.9%,–
CCN(c1ccc(-c2csc(-c3ccccc3)n2)cc1)S(C)(=O)=O,0.942%,–
Clc1ccc(Cn2ncc3c(NCc4cccnc4)ncnc32)cc1,9.76%,–
Cc1cccc(NC(NC(=O)C(C)C)(C(F)(F)F)C(F)(F)F)c1,-27.2%,–
CC(=O)c1c(SCC(=O)Nc2ccc(F)cc2)nc(=O)[nH]c1C,2.13%,–
COc1ccc(Nc2nc(-c3cccc(OC)c3OC)no2)cc1,63.4%,–
O=C(Nc1ccccc1F)N1CC2CCC(C1)N2Cc1ccc(-c2cccnc2)cc1,0.675% [at 6.33 µM],–
CC(Sc1ccc2c(c1)OCCCO2)C(=O)O (configuration not stated),-2.01%,–
CC1(C)[C@H]2CC[C@@H](CNC(=O)c3ccccc3F)[C@@H]1C2,28% [at 176 µM],–
O=C(c1ccccc1F)N1CCC(c2nn(-c3ccc(Cl)cc3)c(=O)[nH]2)CC1,–,31.6 µM (active)
O=C(O)/C=C/c1ccc(Cl)cc1Cl,4.88%,–
COc1cccc(C(=O)Nc2ccc3oc(C)nc3c2)c1,16.5%,–
Cc1c(C(=O)N2CCOC(C)C2)cnn1-c1ccc(F)cc1 (configuration not stated),12.1%,–
O=C(NCc1ccc(Cl)cc1)c1cc(-c2ccc[nH]2)n[nH]1,–,31.6 µM (active)
COc1cc2c(cc1O)NC(=O)CC2c1cn[nH]c1-c1cc(C)ccc1C (configuration not stated),–,inactive
CC(C)CC1CCCN1 (configuration not stated),-58.6%,–
COc1ccccc1-c1cnc(Nc2ccncc2)c2c1CCO2,13.2% [at 176 µM],–
CCOc1ccc2[nH]c(=S)sc2c1,–,35.5 µM (active)
O=C(OCc1ccccc1)N1CCOCC12CCN(Cc1cccc(O)c1)CC2,18.9% [at 176 µM],–
